Mtb bLac sens: beta-lactam sensitization of Mtb H37Rv, H37Rv; inhibition, % at 25 µM; M. tuberculosis H37Rv growth with meropenem, percent inhibition; 330,000 tested, 0.27% active; call rule not given here;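 further: growth measured after seven days incubation then overnight dye step; 0% = bacteria only wells and 100% = bacteria with antibiotic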
RecA intein inh: Mtb RecA intein splicing inhibitors, primary screen, biochemical, fluorescence, HTS | cell-free RecA intein splicing | inhibition, % (test concentration not listed) | 290,000 tested, 0.75% active; in the data active means inhibition above about 30%; inconclusive means no clear call, values can overlap the other calls;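 further: 0% = vehicle wells and 100% = reference inhibitor control wells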
Target sequence (P9WHJ3 whole entry, looked up): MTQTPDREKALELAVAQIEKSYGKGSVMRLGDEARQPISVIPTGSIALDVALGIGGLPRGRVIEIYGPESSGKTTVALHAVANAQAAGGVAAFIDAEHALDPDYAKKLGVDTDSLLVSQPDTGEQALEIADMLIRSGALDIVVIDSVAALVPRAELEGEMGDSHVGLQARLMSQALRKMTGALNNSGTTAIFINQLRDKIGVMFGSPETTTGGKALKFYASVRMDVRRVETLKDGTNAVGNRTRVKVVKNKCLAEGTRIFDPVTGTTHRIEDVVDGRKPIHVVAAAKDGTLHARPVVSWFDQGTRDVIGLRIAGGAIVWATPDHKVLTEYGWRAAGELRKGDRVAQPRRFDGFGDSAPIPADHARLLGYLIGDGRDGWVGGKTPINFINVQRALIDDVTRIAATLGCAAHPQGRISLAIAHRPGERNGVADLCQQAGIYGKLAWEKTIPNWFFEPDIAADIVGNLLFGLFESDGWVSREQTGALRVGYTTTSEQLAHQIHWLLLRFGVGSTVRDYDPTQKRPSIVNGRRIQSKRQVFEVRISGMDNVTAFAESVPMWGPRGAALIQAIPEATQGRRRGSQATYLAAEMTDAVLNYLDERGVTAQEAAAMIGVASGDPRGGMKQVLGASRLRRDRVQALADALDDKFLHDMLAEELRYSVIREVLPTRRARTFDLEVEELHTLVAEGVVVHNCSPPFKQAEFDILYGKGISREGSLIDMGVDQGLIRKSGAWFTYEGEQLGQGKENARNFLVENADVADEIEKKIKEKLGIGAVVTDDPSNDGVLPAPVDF
GDH-TPI inh: GDH-TPI coupling enzyme inhibitors, primary screen, artefact control for M. tuberculosis FBA inhibitor project, biochemical, absorbance, full deck; GDH-TPI coupled enzyme counterscreen, NADH absorbance; inhibition, % at 4.8 µM; 360,000 tested, 1.2% active; in the data active means inhibition above about 30%;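 further: 0% = DMSO wells and 100% = wells lacking the enzyme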
Mtb UGM inh: M. tuberculosis UGM enzyme inhibitors, primary screen, biochemical, fluorescence polarization, single point. UDP-galactopyranose mutase (Mycobacterium tuberculosis (strain ATCC 25618 / H37Rv)), …. purified UGM, fluorescence polarization probe displacement. inhibition, % at 10 µM. 320,000 tested, 0.06% active; in the data active means inhibition above about 10%, passing the limit was not always enough; inconclusive means no clear call, values can overlap the other calls
FBA Mtb inh: Mtb FBA enzyme inhibitors, primary screen, biochemical, fluorescence, strain H37Rv. 360,000 tested, 2.3% active. AID 588726, 2011. purified M. tuberculosis FBA, fluorescence read-out. inhibition, % at 1 µM. Fructose-bisphosphate aldolase (Mycobacterium tuberculosis (strain ATCC 25618 / H37Rv)), …; in the data active means inhibition above about 27%;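 further: 0% = vehicle and 100% = reference inhibitor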
Rv3671c protease: Rv3671c serine protease inhibitors, primary screen, biochemical, fluorescence polarization, M. tuberculosis H37Rv. P9WHR9. inhibition, % at 5.96 µM. 320,000 tested, 0.048% active. AID 2606, 2010; in the data active means inhibition above about 38%;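 further: extracellular domain of Rv3671c used as enzyme; 0% = enzyme with DMSO and 100% = no enzyme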
* marks the source's active call; other numbers are inactive results; i = inactive; ? = inconclusive; . = not tested or not shown; + = active, no number. Compounds with a hit are over-represented: about 4% of the library has one in this group of screens.

SMILES | Mtb bLac sens | RecA intein inh | GDH-TPI inh | Mtb UGM inh | FBA Mtb inh | Rv3671c protease
O=C(O)c1cc2c(s1)-c1ccccc1CC2 | 6.2 | 0.0 | 51.9* | -0.5 | 190.8* | -1.1
COc1ccc([C@H]2CC(=O)C=C(c3ccc4ncccc4c3)C2)cc1OC | 61.8 | . | 15.3 | 3.3 | -0.5 | -5.7
CCOC(=O)C1CCCN(C(=O)c2cn(CC)c3ccc(S(=O)(=O)N4CCCC4)cc3c2=O)C1 (stereo unspecified) | -3.8 | . | 37.6* | 1.1 | -2.2 | 0.1
Cc1ccc(S(=O)(=O)CCC(=O)OCc2cc(=O)oc3cc(C)ccc23)cc1 | -5.6 | . | 3.8 | 1.6 | 0.6 | -0.2
CSc1nc2n(n1)C(c1cccs1)C1=C(CCCC1=O)N2 (stereo unspecified) | 1.9 | 0.1 | 4.4 | . | 10.9 | 0.3
COc1ccc(C2(CO)OC(CO)C(O)C2O)cc1 (stereo unspecified) | . | . | 8.7 | . | 4.0 | .
CCCNC(=O)N1CCN(c2nc(C(C)C)c3c(c2C#N)CC(C)(C)OC3)CC1 | -1.9 | 2.5 | -13.7 | 0.6 | 3.1 | -3.9
CCOC(=O)c1ccccc1OCc1cc(/C=N/NC(=O)c2ccncc2)ccc1OC | 98.4 | -1.1 | 37.9* | 2.4 | 2.9 | -28.4
COc1cc(/C=C/c2[nH]c(=O)[nH]c(=O)c2[N+](=O)[O-])cc([N+](=O)[O-])c1O | 6.2 | -0.7 | 25.7 | 2.5 | -20.0 | 12.2
Cc1ccccc1Cc1c(C)nc2c(C(=O)NCc3ccco3)cnn2c1C | 42.9 | 17.2 | 5.6 | -3.5 | 48.4* | -7.3
CCC(C)Nc1nc(Cl)nc(N(C#N)CN2C(=O)c3ccccc3S2(=O)=O)n1 (stereo unspecified) | 1.6 | 36.7* | 3.1 | -0.4 | 2.2 | 0.6
N#Cc1ncc(-c2ccc3c(c2)OCCOCCOCCOCCOCCO3)nc1C#N | 100.0 | 44.1* | 4.8 | 0.5 | -0.8 | -3.4
N#Cc1cc2c(=O)n3ccccc3nc2n(Cc2cccnc2)c1=O | -9.9 | . | 0.7 | -1.6 | + | 1.5
CCOc1ccc(/C=C2/SC(=S)N(C(C(=O)O)c3ccccc3)C2=O)cc1OCC (stereo unspecified) | . | . | 0.3 | . | 0.2 | .
CCC(CC)C(=O)N1N=C(c2ccc(NS(C)(=O)=O)cc2)CC1c1ccc(C)cc1 (stereo unspecified) | 6.3 | -0.4 | 29.1 | 0.2 | + | -10.4
O=C(Nc1nc2ccccc2s1)c1cc(-c2ccco2)nc2ccccc12 | 6.8 | 0.5 | 16.9 | 0.8 | 6.1 | -19.9
COCCCNC(=O)c1c(N)n(-c2ccccc2)c2nc3ccccc3nc12 | 73.2 | i | 12.6 | 4.2 | + | -13.6
Nc1c(C(=O)NCCN2CCOCC2)c2nc3ccccc3nc2n1-c1ccccc1 | -0.5 | -497.9 | 27.5 | 2.9 | 148.7* | -11.0
CCCc1cc(=O)oc2c(C)c(OCC(=O)NC3CCN(Cc4ccccc4)CC3)ccc12 | -2.0 | -0.5 | 7.6 | 4.4 | 5.4 | -16.4
CC1CC(C)(C)CC2(C1)NC(=O)N(CC(=O)Nc1ccc3c(c1)OCO3)C2=O (stereo unspecified) | . | . | -0.9 | . | -1.9 | .
CCN(CC)CCNC(=O)c1ccc(NC(=O)/C=C/c2ccc3ccccc3n2)cc1 | 4.0 | 12.6 | 16.0 | -0.8 | -1.1 | .
COc1ccc(C(=O)N/C(=C\c2cn(C)c3ccccc23)C(=O)NCCCn2ccnc2)cc1 | -5.7 | 3.5 | 41.4* | 0.1 | -1.2 | 1.9
CCC(=O)c1ccc(OCC(=O)Nc2ccccc2N2CCCCC2)cc1 | -8.7 | -0.6 | -5.2 | -0.7 | 0.5 | 2.3
COc1ccc(-c2cc(C)no2)cc1S(=O)(=O)Nc1ccccc1 | -6.0 | -2.7 | -2.4 | -2.3 | 139.2* | -0.1
N#Cc1c(N)n(CCc2ccc(F)cc2)c2nc3ccccc3nc12 | 6.9 | -114.5 | -2.5 | 2.3 | 151.3* | -8.0
SMILES | Mtb bLac sens | RecA intein inh | GDH-TPI inh | Mtb UGM inh | FBA Mtb inh | Rv3671c protease
N=c1c(C(=O)NCC2CCCO2)cc2c(=O)n3ccccc3nc2n1Cc1ccc(Cl)cc1 (stereo unspecified) | 4.3 | i | 0.0 | 0.6 | + | -0.4
CCN(CC)C(=O)c1cn(-c2cccc(OC)c2)c(=O)c2ccccc12 | 0.3 | -1.5 | 2.2 | -1.0 | -0.9 | 0.1
O=C(O)c1cccc(Cn2c(Cl)c(/C=N/NC(=O)c3ccccc3Cl)sc2=O)c1 | -19.6 | 2.6 | 41.2* | 0.2 | 0.9 | 4.0
CCCC(O)(c1ccc(CC)cc1)C(CN1CCOCC1)c1ccccc1 (stereo unspecified) | 12.9 | 7.3 | 6.0 | 1.6 | 5.5 | .
C[C@H](CO)N1C[C@H](C)[C@H](CN(C)C(=O)Cc2ccncc2)Oc2ncc(Br)cc2C1=O | . | . | 7.2 | . | -2.3 | .
CCOC(=O)N1CCN(Cc2ccc(OCC(O)CN3CCCCC3)cc2)CC1 (stereo unspecified) | 6.2 | -1.2 | 3.4 | -0.7 | 0.2 | -0.5
CCCc1cc(=O)oc2c(CN3CCOCC3)c(O)ccc12 | -8.2 | -50.2 | 23.4 | -1.8 | . | -1.5
c1ccc2nc3c(nc2c1)OCC1CCCCN31 (stereo unspecified) | 3.2 | -2.9 | 17.9 | 0.1 | 149.5* | 7.0
COc1cc(/C=N\N=C2/SC(CC(=O)O)C(=O)N2c2ccc(O)cc2)ccc1O (stereo unspecified) | -6.0 | . | 32.0* | 3.0 | 1.2 | -6.4
O=C(Nc1cc(Cl)ccc1-n1cncn1)c1cc(F)c(F)c(F)c1F | -2.4 | 2.0 | 5.0 | 0.0 | -2.5 | 5.7
COc1ccc(NC(=O)Cc2ccc(Cl)c(Cl)c2)cn1 | 1.6 | 6.9 | 1.9 | 3.9 | 1.5 | 2.5
CCCc1cc(C(F)(F)F)c(C#N)c(=O)[nH]1 | -12.6 | -2.6 | 11.2 | 0.5 | 156.0* | 5.7
CCOC(=O)c1c(SCCN2CCCCC2)n(-c2ccccc2)c(=S)n(-c2ccccc2)c1=O | . | . | -1.4 | . | -0.1 | .
NS(=O)(=O)c1ccc(CCNC(=O)c2ccc(NC3=NC4CS(=O)(=O)CC4S3)cc2)cc1 (stereo unspecified) | -3.6 | 2.0 | -12.6 | 0.1 | -4.6 | 5.7
C=C(C)Cc1c(C)c(C#N)c2[nH]c3ccccc3n2c1=O | 99.2 | -0.9 | -1.3 | 1.9 | + | -6.7
O=C(Nc1nccs1)c1cnc2sccn2c1=O | . | . | 44.8* | . | 0.5 | .
Cc1cc(NC(=O)CSc2nnc(-c3ccncc3)n2C)n(-c2ccccc2)n1 | -9.8 | 1.5 | 8.3 | -2.3 | 0.5 | 3.7
CCOC(=O)c1nn(-c2ccc(F)cc2)c(=O)c2c(N)scc12 | 0.0 | 21.8 | 1.3 | 1.2 | -4.7 | -8.4
Nc1nc2ccc(Cl)cc2[nH]1 | . | . | -5.6 | . | -0.5 | .
N#CCc1c(C#N)c(N)nc(Nc2ccccc2)c1C#N | -8.7 | -16.0 | 31.4* | 3.5 | -2.2 | 2.5
Cc1ccc2sc(-c3ccc(NC(=O)/C=C\C(=O)O)cc3)nc2c1 | . | 14.1 | 22.0 | . | + | .
O=Cc1ccc(-c2cccs2)s1 | . | . | 27.6 | . | + | .
CCN(c1ccc(C)cc1)S(=O)(=O)c1nnc(NC(=O)c2ccco2)s1 | 18.0 | -1.3 | 40.9* | -1.9 | 4.6 | -5.4
CC(=O)Nc1ccc(/C=N/Nc2nc3ccccc3[nH]2)cc1 | 2.5 | . | 38.1* | -2.6 | -5.2 | 10.3

Source: PubChem
